Data from PubChem BioAssay (Tox21).
Where “and” joins values, the source holds several entries; their conditions need not be identical. Identical values can stand only once. Inconclusive results are not listed. A call without a number means that no potency is given here. More than one record can exist for a structure, and the calls need not agree. Calls of active or inactive are those of the source. The call rests on the fitted dose curve.
Potency means the concentration at half of the fitted maximal effect.

These compounds were tested against Peroxisome proliferator-activated receptor gamma (Homo sapiens) (UniProt P37231) (assay: qHTS assay to identify small molecule antagonists of the peroxisome proliferator-activated receptor gamma (PPARg) signaling pathway (AID 743191; further: nearly all actives have a fitted effect of over 30% in size)). Conditions: HEK293H PPARg-UAS-bla, beta-lactamase ratio, antagonist, 17 h; series mostly up to 62.6 µM.
Peroxisome proliferator-activated receptor gamma (Homo sapiens), sequence (P37231 whole entry, looked up): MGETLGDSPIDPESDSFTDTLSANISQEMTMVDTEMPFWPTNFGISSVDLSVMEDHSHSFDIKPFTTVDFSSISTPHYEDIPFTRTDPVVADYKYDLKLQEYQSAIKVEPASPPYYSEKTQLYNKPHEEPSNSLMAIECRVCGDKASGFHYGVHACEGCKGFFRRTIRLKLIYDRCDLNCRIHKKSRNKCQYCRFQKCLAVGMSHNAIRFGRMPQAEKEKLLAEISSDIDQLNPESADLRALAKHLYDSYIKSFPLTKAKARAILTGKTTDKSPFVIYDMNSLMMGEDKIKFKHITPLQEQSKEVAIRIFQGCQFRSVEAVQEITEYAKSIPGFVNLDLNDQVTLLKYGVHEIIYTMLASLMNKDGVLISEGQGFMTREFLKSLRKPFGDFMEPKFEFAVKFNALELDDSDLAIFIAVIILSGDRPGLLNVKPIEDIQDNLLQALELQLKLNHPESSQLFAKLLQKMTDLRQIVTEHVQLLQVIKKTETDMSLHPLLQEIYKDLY
Text: U.S. Tox21 Program National Center for Advancing Translational Sciences [NCATS] NIH Chemical Genomics Center [NCGC] U.S. Environmental Protection Agency [EPA] National Institutes of Environmental Health Sciences [NIEHS] National Toxicology Program [NTP] U.S. Food and Drug Administration [FDA] Tox21 Assay Overview: The peroxisome proliferator-activated receptors (PPARs) are lipid-activated transcription factors of the nuclear receptor superfamily with three distinct subtypes namely PPAR alpha, PPAR delta (also called PPAR beta) and PPAR gamma (PPARg). All these subtypes heterodimerize with Retinoid X receptor (RXR) and these heterodimers regulate transcription of various genes. PPAR-gamma receptor (glitazone receptor) is involved in the regulation of glucose and lipid metabolism. To identify the compounds that inhibit PPAR-gamma signaling, GeneBLAzer PPAR gamma UAS-bla HEK293H cell line (Invitrogen, Carlsbad, CA, USA) containing a beta-lactamase reporter gene under control of an Upstream Activator Sequence (UAS) was used to screen the Tox21 compound library.
Tox21 Assay Protocol Summary: PPARg-bla cells were dispensed at 3000 cells/6uL/well in 1536-well black wall/clear bottom plates using a Multidrop Combi (Thermo Fisher Scientific, Waltham, MA) dispenser. After the assay plates were incubated at 37C and 5% CO2 for 5 h, 23 nL of compounds dissolved in DMSO, positive controls or DMSO only was transferred to the assay plate by a Pintool station (Kalypsys, San Diego, CA). The assay plates were incubated at 37C for 17 h. After 1 uL of LiveBLAzerTM B/G FRET substrate was added using a Bioraptr Flying Reagent Dispenser (FRD) workstation (Beckman Coulter, Indianapolis, IN, USA), the plates were incubated at room temperature for 1 h, and fluorescence intensity was measured by an Envision plate reader (PerkinElmer, Shelton, CT).
`CN1C(=O)c2ccc([N+](=O)[O-])cc2C1=O` was tested, and the Potency was “inactive”. For `NC12CC3CC(CC(C3)C1)C2`, the Potency was “inactive”. For `O=C(O)Cn1cnnn1`, the Potency was “inactive”. With `O=C(O)CP(=O)(O)O` the Potency was “inactive”. With `O=C1NCC2(CCN(CCc3ccccc3)CC2)O1` the Potency was “inactive”. `O=Cc1ccc(Cl)cc1` was tested, and the Potency was “inactive”. `Cc1cccc([N+](=O)[O-])c1C(=O)O` was tested, and the Potency was “inactive”. In the case of `Cc1ccc(-c2cc(C(F)(F)F)nn2-c2ccc(S(N)(=O)=O)cc2)cc1`, the Potency is reported as “inactive”. In the case of `CCN1CCCC1CNC(=O)c1cc(S(=O)(=O)CC)c(N)cc1OC` (stereo not given), the Potency is reported as “inactive”. For `CC(=O)OCCOCCOCCOC(C)=O`, the Potency was “inactive”. For `NCCCCCC(=O)O`, the Potency was “inactive”. With `CCCCCCCCCCCC[N+](C)(C)C` the Potency was “inactive”. With `CCOc1ccccc1C(N)=O` the Potency was “inactive”. For `C=CS(=O)(=O)O`, the Potency was “inactive”. `C/C=C/c1ccc(OCC)c(O)c1` was tested, and the Potency was “inactive”. In the case of `O=C(Oc1ccccc1)c1ccccc1O`, the Potency is reported as “inactive”. `CCCNC(C)C(=O)Nc1ccccc1C` (stereo not given) was tested, and the Potency was “inactive”. With `CN(C)c1ccc2nc3ccc(=[N+](C)C)cc-3sc2c1` the Potency was 43.6 µM (active) and inactive. `CCCCOCCOC(=O)c1ccccc1C(=O)OCCOCCCC` was tested, and the Potency was “inactive”. For `CCC(=O)/C=C/C1C(C)=CCCC1(C)C` (stereo not given), the Potency was “inactive”. `Nc1nc(=S)c2[nH]cnc2[nH]1` was tested, and the Potency was “inactive”. `O=C(OCc1ccccc1)c1ccc(O)cc1` was tested, and the Potency was 43.6 µM (active). With `Nc1cc(S(=O)(=O)O)cc2cc(S(=O)(=O)O)cc(O)c12` the Potency was “inactive”. With `COC(=O)/C=C/c1ccccc1` the Potency was “inactive”. With `CC1=C(C=O)C(C)(C)CC=C1` the Potency was “inactive”. In the case of `CCN(CC)C(=O)Nc1ccc(OCC(O)CNC(C)(C)C)c(C(C)=O)c1` (stereo not given), the Potency is reported as “inactive”. `COc1nc(C)nc(Cl)c1NC1=NCCN1` was tested, and the Potency was “inactive”. With `O=C(Cl)c1cccc(C(=O)Cl)c1` the Potency was “inactive”. With `c1cnc2cc3c(cc2n1)C1CNCC3C1` the Potency was “inactive”. For `Cc1cc(C(C)(C)C)c(O)c(C(C)(C)C)c1`, the Potency was “inactive”. In the case of `c1ccc2cc3c(ccc4ccccc43)cc2c1`, the Potency is reported as “inactive”. For `CCOc1ccc2c(c1)C(C)=CC(C)(C)N2`, the Potency was “inactive”. With `Oc1ccc(Cl)cc1Cc1cc(Cl)ccc1O` the Potency was 9.95 µM (active) and 26.6 µM (active). In the case of `C#CC(C)(CC)OC(=O)c1ccccc1C(=O)O` (stereo not given), the Potency is reported as “inactive”. `NC(Cc1ccc(Cl)cc1)C(=O)O` (stereo not given) was tested, and the ratio activity, negative = inhibition was -10.6% [at 0.55 µM] (inactive). For `CC(=O)OCC1=C(C(=O)O)N2C(=O)[C@@H](NC(=O)Cc3cccs3)[C@H]2SC1`, the Potency was “inactive”. With `CCC(C)(Oc1ccc(C2(c3ccc(OC(C)(CC)C(=O)O)cc3)CCCCC2)cc1)C(=O)O` (stereo not given) the Potency was “inactive”. `CCc1ccc(C(c2ccc(CC)cc2)C(Cl)Cl)cc1` was tested, and the Potency was “inactive”. `O=C(O)c1cccc(C(=O)O)c1` was tested, and the Potency was “inactive”. `COC(=O)c1cccc(C(=O)OC)c1` was tested, and the Potency was “inactive”.
